{"source": "PubChem BioAssay", "key": {"[1]": {"tested_on": "Aerobactin synthetase IucA (Klebsiella pneumoniae)", "assay": "IucA aerobactin synthetase inhibitors, biochemical, Tocris library, absorbance (AID 1345561; call rule not given here;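 for all read-outs here: 100% = enzyme without compound and 0% = no enzyme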)", "settings": "purified IucA enzyme assay, absorbance (OD) read-out; stronger effect = lower value; concentration not given here"}, "[2]": {"assay": "growth inhibition of DIPG glioma cells, dose response, cell-based, SU-DIPG-XVII, MIPE5.0, CellTiter-Glo, qHTS (AID 1347060; cut-off not given, nearly all actives have AC50 up to about 26 µM;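 for all read-outs here: cells exposed to compound for 48 hours before viability readout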)", "settings": "SU-DIPG-XVII viability, CellTiter-Glo ATP luminescence"}, "[3]": {"assay": "growth inhibition of DIPG glioma cells, dose response, cell-based, SU-DIPG-XIII, MIPE4.0, CellTiter-Glo, qHTS (AID 1347061; cut-off not given, nearly all actives have AC50 up to about 37 µM;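 for all read-outs here: cells exposed to compound for 48 hours before readout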)", "settings": "SU-DIPG-XIII viability, CellTiter-Glo ATP luminescence"}, "[4]": {"assay": "growth inhibition of DIPG glioma cells, dose response, cell-based, JHH-DIPG-1, MIPE4.0, CellTiter-Glo, qHTS (AID 1347062; cut-off not given, nearly all actives have AC50 up to about 27 µM;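 for all read-outs here: cells exposed to compound for two days before readout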)", "settings": "JHH-DIPG-1 viability, CellTiter-Glo ATP luminescence"}, "[5]": {"assay": "growth inhibition of DIPG glioma cells, dose response, cell-based, SU-DIPG-IV, MIPE4.0, CellTiter-Glo, qHTS (AID 1347063; cut-off not given, nearly all actives have AC50 up to about 30 µM;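 for all read-outs here: compound exposure lasted 48 hours before the viability readout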)", "settings": "SU-DIPG-IV viability, CellTiter-Glo ATP luminescence"}, "[6]": {"assay": "growth inhibition of DIPG glioma cells, dose response, cell-based, SU-DIPG-XIII, MIPE5.0, CellTiter-Glo, qHTS (AID 1347064; cut-off not given, nearly all actives have AC50 up to about 23 µM;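 for all read-outs here: cells exposed to compound for 48 hours before the viability read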)", "settings": "SU-DIPG-XIII viability, CellTiter-Glo ATP luminescence"}, "[7]": {"assay": "viability loss in pontine glioma line – cell-based, SU-DIPG-XXV, MIPE5.0, CellTiter-Glo, qHTS, dose response (AID 1347065; cut-off not given, nearly all actives have AC50 up to about 26 µM;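 for all read-outs here: cells exposed to compound for 48 hours before ATP readout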)", "settings": "CellTiter-Glo ATP luminescence"}, "[8]": {"assay": "SU-DIPG-VI glioma cell viability, MIPE4.0 library, CellTiter-Glo luminescence, qHTS (AID 1347066; cut-off not given, nearly all actives have AC50 up to about 30 µM;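 for all read-outs here: cells exposed to compound for 48 hours before readout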)", "settings": "CellTiter-Glo ATP luminescence"}, "[9]": {"assay": "JHH-DIPG-1 glioma cell viability, MIPE5.0 library, CellTiter-Glo luminescence, qHTS (AID 1347067; cut-off not given, nearly all actives have AC50 up to about 26 µM;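 for all read-outs here: cells exposed to compound for 48 hours before readout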)", "settings": "JHH-DIPG-1 glioma viability, CellTiter-Glo ATP luminescence"}, "[10]": {"assay": "SU-DIPG-XXV glioma cell viability, MIPE5.0 library, qHTS (AID 1347068; cut-off not given, nearly all actives have IC50 up to about 30 µM;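 for all read-outs here: cells exposed to compound for 48 hours before viability readout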)"}, "[11]": {"assay": "sensitizers of A549 cells to miR-34 induction, primary screen, imaging, A549 dox-inducible miR-34, nuclei and caspase counts (AID 1347080;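 active = compounds whose cell count with miR-34 switched on is under 0.7 times the count with it off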)", "settings": "A549 miR-34 inducible, Hoechst nuclei count, 48 h"}, "[12]": {"assay": "viability rescue of complex I mutant cybrids, primary screen, cell-based, galactose medium, ATP luminescence (AID 1645843;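 active = z-score of at least 1.8 in each of two replicates, scored against plate mean and spread of sample wells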;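 for all read-outs here: positive z means more ATP and so rescue of galactose-driven cybrid death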)", "settings": "complex I mutant cybrid cells, 72 h, stronger effect = higher value"}, "[13]": {"assay": "liver-stage malaria parasite growth inhibition, primary screen, cell-based, HepG2, luciferase luminescence, HepG2 viability (AID 624349; in the data active = parasite load remaining mostly below about 12%, no sharp cut-off; inactive = mostly above about 10%;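 for all read-outs here: 100% = mean of DMSO negative control wells on the same plate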)", "settings": "P. berghei liver stage in HepG2, luciferase luminescence, concentration not given here; parasite load remaining: stronger effect = lower value; viability: measured here: HepG2 viability without parasites"}, "[14]": {"assay": "differential killing of epithelial or mesenchymal cells, primary screen, imaging, PC-3E GFP, TEM4-18 mCherry, co-culture (AID 1345086);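 for all read-outs here: cells exposed to compound for 72 h before imaging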;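 for red/green cell ratio (normalised): normalised mesenchymal count divided by normalised epithelial count so high means epithelial killing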", "settings": "imaging cell counts, at 1 µM; for red/green cell ratio (normalised): actives lie on both sides, counts scaled to control wells, 1 = unselective"}, "[15]": {"assay": "polyglutamine-triggered caspase-3 activation inhibitors, cell-based (AID 1583)", "settings": "polyglutamine-induced caspase-3 activation, cell assay; stronger effect = higher value; concentration not given here"}, "[16]": {"assay": "suppressors of polyQ aggregation in yeast, 75Q-TubU reporter (AID 1593)", "settings": "Yeast 75Q polyglutamine aggregation reporter"}, "[17]": {"settings": "measured here: epithelial PC-3E GFP cell survival"}, "[18]": {"settings": "measured here: mesenchymal TEM4-18 mCherry cell survival"}}, "note": "Results filed as inconclusive are left out. The source made the active and inactive calls.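 Rule for the calls, unless noted: active = compounds killing one labelled cell type while sparing the other, by normalised counts and ratio limits, not self-fluorescent; inactive = the rest.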"}
{"smiles": "CC(C)[C@H](CO)Nc1nc(Nc2cccc(Cl)c2)c2ncn(C(C)C)c2n1", "values": [{"measurement": "remaining activity", "setting": "[1]", "result": "115% (inactive)"}, {"measurement": "AC50", "setting": "[2]", "result": "14.8 µM (active)"}, {"measurement": "AC50", "setting": "[3]", "result": "20.9 µM (active)"}, {"measurement": "AC50", "setting": "[4]", "result": "16.6 µM (active)"}, {"measurement": "AC50", "setting": "[5]", "result": "14.8 µM (active)"}, {"measurement": "AC50", "setting": "[6]", "result": "14.8 µM (active)"}, {"measurement": "AC50", "setting": "[7]", "result": "7.42 µM (active)"}, {"measurement": "AC50", "setting": "[8]", "result": "20.9 µM (active)"}, {"measurement": "AC50", "setting": "[9]", "result": "14.8 µM (active)"}, {"measurement": "IC50", "setting": "[10]", "result": "16.6 µM (active)"}, {"measurement": "fold change", "setting": "[11]; stronger effect = lower value, cell number ratio, induced over uninduced", "result": "1.01 (inactive)"}, {"measurement": "fold change", "setting": "[11]; measured here: relative caspase fold change +Dox/-Dox", "result": 0.968}, {"measurement": "cell count", "setting": "[11]; measured here: total cells with miR-34 induction, stronger effect = lower value", "result": 1040}, {"measurement": "cell count", "setting": "[11]; measured here: total cells without miR-34 induction", "result": 1030}, {"measurement": "z-score", "setting": "[12]", "result": "-0.745 (inactive)"}]}
{"smiles": "C[C@@H]1O[C@@H](OC[C@H]2OC(Oc3c(-c4ccc(OCCO)c(OCCO)c4)oc4cc(OCCO)cc(O)c4c3=O)[C@H](O)[C@@H](O)[C@@H]2O)[C@H](O)[C@H](O)[C@H]1O", "note": "(some centres undefined)", "values": [{"measurement": "parasite load remaining", "setting": "[13]", "result": "141% (inactive)"}, {"measurement": "viability", "setting": "[13]", "result": 89.1, "unit": "%"}, {"measurement": "red/green cell ratio (normalised)", "setting": "[14]", "result": "0.94 (inactive)"}, {"measurement": "normalised cell number", "setting": "[14]; [17]", "result": 1.03}, {"measurement": "normalised cell number", "setting": "[14]; [18]", "result": 0.96}]}
{"smiles": "C[C@@H]1CC[C@@]2(OC1)OC1CC3C4CC=C5C[C@@H](O)CC[C@]5(C)C4CC[C@]3(C)C1[C@@H]2C", "note": "(some centres undefined)", "values": [{"measurement": "parasite load remaining", "setting": "[13]", "result": "131% (inactive)"}, {"measurement": "viability", "setting": "[13]", "result": 91.4, "unit": "%"}, {"measurement": "red/green cell ratio (normalised)", "setting": "[14]", "result": "1.13 (inactive)"}, {"measurement": "normalised cell number", "setting": "[14]; [17]", "result": 1.02}, {"measurement": "normalised cell number", "setting": "[14]; [18]", "result": 1.16}]}
{"smiles": "C/C=C(/C)C(=O)O[C@@H]1[C@H](OC(C)=O)[C@@]2(CO)C(CC1(C)C)C1=CCC3[C@@]4(C)CC[C@H](O[C@@H]5O[C@H](C(=O)O)[C@@H](O[C@@H]6O[C@H](CO)[C@@H](O)[C@H](O)[C@H]6O)[C@H](O)[C@H]5O[C@@H]5O[C@H](CO)[C@@H](O)[C@H](O)[C@H]5O)[C@](C)(CO)C4CC[C@@]3(C)[C@]1(C)C[C@H]2O", "note": "(some centres undefined)", "values": [{"measurement": "parasite load remaining", "setting": "[13]", "result": "66% (inactive)"}, {"measurement": "viability", "setting": "[13]", "result": 87.2, "unit": "%"}, {"measurement": "red/green cell ratio (normalised)", "setting": "[14]", "result": "0.77 (inactive)"}, {"measurement": "normalised cell number", "setting": "[14]; [17]", "result": 1.1}, {"measurement": "normalised cell number", "setting": "[14]; [18]", "result": 0.85}]}
{"smiles": "COc1ccc([C@@H]2CC(=O)c3c(O)cc(O[C@@H]4O[C@H](CO[C@H]5O[C@@H](C)[C@H](O)[C@@H](O)[C@H]5O)[C@@H](O)[C@H](O)[C@H]4O)cc3O2)cc1O", "values": [{"measurement": "inhibition", "setting": "[15]", "result": 12.3, "unit": "%"}, {"measurement": "score", "setting": "[16]", "result": 1.13}, {"measurement": "red/green cell ratio (normalised)", "setting": "[14]", "result": "0.82 (inactive)"}, {"measurement": "normalised cell number", "setting": "[14]; [17]", "result": 0.99}, {"measurement": "normalised cell number", "setting": "[14]; [18]", "result": 0.81}]}
{"smiles": "CN[C@@H]1[C@@H](O)[C@@H](O[C@@H]2[C@@H](O)[C@H](O[C@H]3O[C@H]([C@@H](C)NC)CC[C@H]3N)[C@@H](N)C[C@H]2N)OC[C@]1(C)O", "values": [{"measurement": "red/green cell ratio (normalised)", "setting": "[14]", "result": "0.92 (inactive)"}, {"measurement": "normalised cell number", "setting": "[14]; [17]", "result": 1.22}, {"measurement": "normalised cell number", "setting": "[14]; [18]", "result": 1.13}, {"measurement": "z-score", "setting": "[12]", "result": "0 (inactive)"}]}
{"smiles": "CC(=O)N[C@@H]1[C@@H](C(O)[C@H](O)CO)O[C@](O)(C(=O)O)C[C@@H]1O", "note": "(some centres undefined)", "values": [{"measurement": "inhibition", "setting": "[15]", "result": 7.5, "unit": "%"}, {"measurement": "score", "setting": "[16]", "result": 1.07}, {"measurement": "red/green cell ratio (normalised)", "setting": "[14]", "result": "0.94 (inactive)"}, {"measurement": "normalised cell number", "setting": "[14]; [17]", "result": 1.19}, {"measurement": "normalised cell number", "setting": "[14]; [18]", "result": 1.12}]}
{"smiles": "NC[C@@H]1O[C@H](O[C@@H]2[C@@H](CO)OC(O[C@@H]3[C@@H](O)[C@H](N)C[C@H](N)[C@H]3O[C@H]3O[C@H](CO)[C@@H](O)[C@H](O)[C@H]3N)[C@@H]2O)[C@H](N)[C@@H](O)[C@@H]1O", "note": "(some centres undefined)", "values": [{"measurement": "parasite load remaining", "setting": "[13]", "result": "141% (inactive)"}, {"measurement": "viability", "setting": "[13]", "result": 87.6, "unit": "%"}, {"measurement": "red/green cell ratio (normalised)", "setting": "[14]", "result": "1.21 (inactive)"}, {"measurement": "normalised cell number", "setting": "[14]; [17]", "result": 0.93}, {"measurement": "normalised cell number", "setting": "[14]; [18]", "result": 1.13}]}
{"smiles": "CC[C@H](C)C(=O)O[C@H]1CCC=C2C=C[C@H](C)C(CCC3C[C@@H](O)CC(=O)O3)[C@H]21", "note": "(some centres undefined)", "values": [{"measurement": "inhibition", "setting": "[15]", "result": -3.44, "unit": "%"}, {"measurement": "score", "setting": "[16]", "result": 0.88}, {"measurement": "red/green cell ratio (normalised)", "setting": "[14]", "result": "0.93 (inactive)"}, {"measurement": "normalised cell number", "setting": "[14]; [17]", "result": 0.95}, {"measurement": "normalised cell number", "setting": "[14]; [18]", "result": 0.89}]}
